Screening results from PubChem BioAssay.
aSyn 5UTR act: Activators working through SNCA 5'UTR binding (MLPCN); actives 7.1% (n = 300,000); alpha-synuclein 5'UTR reporter, activators screen; AID 1814; activity score, % (tested at 7.5 µM), hits read low; in the data active = activity score below about -60%
The depositor's hits bear a star. These entries were drawn from the full list.

SMILES	aSyn 5UTR act
CCCCCCOC(=O)c1ccc(OC(=O)c2cccnc2)cc1	-101*
COc1ccc(C(=O)O/N=C(\N)c2ccc(Br)cc2)cc1	-174*
O=S(=O)(C/C(=C/CO)S(=O)(=O)c1ccccc1)c1ccccc1	-71*
COc1cc(-c2ccc(=O)[nH]n2)ccc1OC(F)F	87
Cc1ccc(-c2nc3ccc(NS(=O)(=O)c4ccccc4)cc3[nH]2)o1	-174*
c1ccc2oc(SCc3nc4ccccc4s3)nc2c1	-149*
Nc1c(C(=O)Nc2cccc(Cl)c2Cl)sc2nc(-c3cccnc3)ccc12	-62*
COCCn1c(-c2ccccc2)cnc1N	-83*
CC(=O)Nc1cccc(-c2nnc(-c3ccccc3)o2)c1	-150*
c1ccc2oc(-c3csc(NCC4CCCO4)n3)cc2c1 (configuration not stated)	-110*
O=C(Nc1cc2c(cc1Cl)OCCCO2)c1ccccc1	-151*
CCc1cc2c(=O)c(-c3ccc4c(c3)OCCO4)coc2c(CN2CCCCC2C)c1O (configuration not stated)	-65*
Cc1ccc(-n2nc3c(=O)n(CCCC(=O)NCc4ccc(Cl)cc4)nc(C)c3c2C)cc1	62
N=c1c2ccccc2nnn1-c1ccc(C(F)(F)F)cc1	-147*
N#Cc1cc2c(nc1SCC(=O)Nc1sc3c(c1C#N)CCC3)CCCCCC2	-93*
CN(C)c1ccc(-c2noc(-c3ccccc3O)n2)cc1	71
N/C(=N\N=C\c1cccc([N+](=O)[O-])c1)c1nonc1N	-150*
COc1cccc2cc(-c3cn4cccc(C)c4n3)c(=O)oc12	-154*
COc1cccc2oc(-c3ccco3)cc(=O)c12	-94*
Brc1ccc(/C=C/C=N/Nc2nc3ccccc3s2)cc1	-73*
CN(C)CCN(C(=O)c1ccc2c(c1)OCCO2)c1nc2cc3c(cc2s1)OCO3	-77*
Cc1cc(C)c(C(=O)CN2C(=O)NC3(CCCCCC3)C2=O)cc1C	-72*
CCCCc1ccc(NC(=O)Nc2cnccn2)cc1	-98*
Nc1ccc(-c2cc3ccccc3oc2=O)cc1	106
COc1cc(/C=C/C(=O)NC(=O)c2ccccc2O)ccc1O	-161*
SMILES	aSyn 5UTR act
COc1cc2c(c(OC)c1OC)-c1ccc(OC)c(=O)cc1[C@@H](N(C)CC#CCO)CC2	87
CC(C)=CCc1c(O)cc2oc3c(CC=C(C)C)c(O)c(O)c(CC=C(C)C)c3c(=O)c2c1O	62
O=C(Nc1cccc2ccccc12)C12CC3CC(C1)CC(n1cnc([N+](=O)[O-])n1)(C3)C2	73
C=CCS/C(=N\n1cnc2ccccc2c1=O)N1CCCCC1	-86*
O=C(Nc1nc2cc3c(cc2s1)OCCO3)c1ccc(N2C(=O)CCC2=O)cc1	-65*
c1ccc(Nc2nnc(-c3cccc4ccccc34)o2)cc1	-93*
O=C1CCN(Cc2ccccc2)CCN1CCOc1ccccc1	-99*
COc1ccc(Cl)cc1C(=O)Nc1nc2ccc(S(C)(=O)=O)cc2s1	-73*
CC(C)(C)c1ccc(C(=O)NCCN2CCOCC2)cc1	-190*
CCCCc1nc2cc(C(=O)N3CCC(O)CC3)ccc2o1	-83*
Cc1cccc(NCc2ccc(Br)cc2)n1	-66*
Oc1ccccc1/C=N/N1CCN(c2ccccn2)CC1	-115*
CCOc1ccc(C(=O)CCCC(=O)c2ccc(OCC)cc2)cc1	-82*
Cc1cc(C)n(-c2nncc(-c3ccccc3)n2)n1	-76*
O=C(Nc1ccc(Cl)cc1)Nc1ccc(-c2cnco2)cc1	-85*
Cc1ccc(Nc2nc(NCc3ccco3)c3ccccc3n2)cc1	-139*
O=C(CN1C(=O)c2ccccc2S1(=O)=O)c1ccc(F)cc1	92
CCC/C=N/Nc1nc2ccccc2s1	-244*
CCOC(=O)C(C)Oc1cccc2c(=O)n(CC(=O)NCc3ccco3)ccc12 (configuration not stated)	73
O=C(Nc1ccc(O)cc1)c1cc2n(n1)C(C(F)(F)F)CC(c1ccco1)N2 (configuration not stated)	-66*
CCN(CCn1cccn1)C(=O)CCc1nnc(CCCc2ccccc2)o1	-122*
NC(=O)C1=NOC(CNc2ncc(C(F)(F)F)cc2Cl)C1 (configuration not stated)	-72*
COc1cccc(/C=N/NC(=O)c2c(C)nc3ccc(Br)cn23)c1O	71
Cc1ccccc1Nc1nc(N)nc(CSc2ccc(F)cc2)n1	-125*
Cc1ccccc1NC(=O)Nc1ccc2c(c1)CCC2	-141*
SMILES	aSyn 5UTR act
CC1Cc2ccccc2N1C(=O)/C=C/c1cccc(F)c1 (configuration not stated)	-170*
Nc1c(-c2cccc([N+](=O)[O-])c2)nc2ccccn12	-83*
CCOC(=O)c1cnc(-n2nc(C)cc2C)nc1NNc1nc(-c2ccccc2)cc(-c2ccccc2)n1	82
CCOc1ccc(NC(=O)c2ccccc2OC)cc1	-140*
COc1cccc(NC(=O)COc2ccc3c(c2)CCC3)c1	-65*
Cc1ccc2nc(NC(=O)COC(=O)c3ccncc3)sc2c1	-118*
CCOC(=O)Oc1ccc2c(=O)c(Oc3cccc(C)c3)coc2c1	-75*
CC1CCC2(CC1)NC(=O)N(CC(=O)Nc1ccc3c(c1)OCCO3)C2=O (configuration not stated)	-100*
O=C1NC(=O)/C(=C\c2ccc(Oc3cnccn3)cc2)S1	-191*
NC(=O)C1CCN(C(=S)c2ccc(-c3ccc(Br)cc3)o2)CC1	-127*
Cc1ccccc1-c1ccc(C(=O)Nc2cccc(F)c2)o1	-128*
Cc1cc(C(=O)CSc2cccc[n+]2[O-])c(C)n1-c1ccc(OC(F)F)cc1	-103*
O=C(N/N=C/c1ccccn1)c1cc(-c2ccc3ccccc3c2)n[nH]1	-161*
Cn1c(SCc2ccc(F)cc2)nnc1-c1ccccn1	-168*
Cc1ccc2c(c1)c1cccc3c1n2CCN3CCC(N)=O	-172*
COC(=O)Nc1nnc(-c2ccc(OC)cc2)s1	-76*
O=C(NC1CCCCCCC1)c1cccc(Cl)c1	-166*
CCCn1c(N)c(Sc2ccc(C)cc2)c(=O)n(CCC)c1=O	-79*
Cc1c(C(=O)Nc2ccc(Br)cc2)cnn1C	-112*
CC1CCCN(c2ncnc3c2cnn3-c2ccccc2)C1 (configuration not stated)	61
CCCCOC(=O)Nc1nc2ccccc2s1	-252*
Cc1cccc(NC(=O)Nc2cc(C)cc(C)n2)c1	-184*
CCc1cc(C(=O)Nc2ccc(OC)nc2)sc1C	-95*
O=C(O)c1ccccc1OCc1nc2ccccc2s1	-146*
CNc1nnc(-c2cc3ccccc3oc2=O)s1	-78*
SMILES	aSyn 5UTR act
Cc1ccc(N=Nc2cc(C)ccc2N)cc1	61
Cn1cc([N+](=O)[O-])c(C(=O)Nc2sc3c(c2C#N)CCC3)n1	64
CCC(=O)Nc1cccc(NC(=O)c2ccc3c(c2)OCCO3)c1	-105*
O=C1C(C=Nc2ccccc2)=C(O)c2ccccc21	-78*
COc1cccc(-c2noc(-c3ccoc3C)n2)c1	-212*
COc1ccc(NC(=O)c2[nH]c(C)c(C(C)=O)c2C)cc1Cl	-77*
COc1ccc2cc(CCNC(=O)c3ccco3)c(=O)[nH]c2c1	-117*
CC(C)(C)N(Cc1ccccc1)C(=O)CN1C(=O)c2ccccc2C1=O	-97*
Cc1ccc(O)c(/C=N/NC(=O)c2[nH]ncc2Br)c1	-113*
COc1ccc(C(=O)OCc2csc(C)n2)c(O)c1	-180*
CC(=O)OCC(=O)N1N=C(c2ccc3ccccc3c2)CC1c1ccccc1 (configuration not stated)	-106*
Cc1cc(C)nc(Nc2ccc(N3CCCC3)cc2)n1	-65*
COc1cc(NC(=O)c2cc3nc(C)cc(C)n3n2)c(OC)cc1Cl	-214*
Cn1c(CCNC(=O)c2ccccc2)nc2cc(NC(=O)c3ccco3)ccc21	-81*
CS(=O)(=O)c1ccc2nc(NC(=O)c3cccc(Cl)c3)sc2c1	-72*
COc1cc(/C=N/Nc2ccccc2[N+](=O)[O-])ccc1OC(=O)c1ccccc1F	-100*
CCCCCc1nc2c(C#N)c(-c3ccc(Cl)cc3)ccn2n1	-65*
